The values that follow come from the antibiotic and cytotoxicity screens of Wong et al. (2023).

The whole screen tested about 39,000 compounds, of which about 3,300 (8.5%) were called active. This is one part of a sample in which actives are shown more often than they occur.

For this experiment, the system named is HepG2. The experiment can be described thus: cytotoxicity call (relative viability < 0.9). Conditions: 10 µM.
As to `COc1ccc(NC(=O)N(C)C[C@@H]2Oc3cc(Br)ccc3S(=O)(=O)N([C@H](C)CO)C[C@H]2C)cc1`, the cytotoxicity call is “inactive”.

Consider `CC(=O)OC[C@H]1O[C@@H](n2ccc(=O)[nH]c2=O)[C@H](OC(C)=O)[C@@H]1OC(C)=O`, for which the cytotoxicity call is “inactive”.

`C[C@@H]1CN([C@H](C)CO)S(=O)(=O)c2ccc(-c3ccccc3F)cc2O[C@@H]1CN(C)Cc1cncnc1`: the cytotoxicity call was “inactive”.

In the case of `O=C(C[C@@H]1CC[C@H]2[C@@H](COC[C@@H](O)CN2S(=O)(=O)c2ccccc2)O1)N[C@@H]1CCN(Cc2ccccc2)C1`, the cytotoxicity call is “inactive”.

On to `CN(C)CC(=O)N[C@@H]1CC[C@@H](CC(=O)O)O[C@H]1CO`, for which the cytotoxicity call is “inactive”.

Take `C[C@H](CO)N1C[C@H](C)[C@H](CN(C)Cc2ccc(Oc3ccccc3)cc2)Oc2ccc(NC(=O)Nc3cccc4ccccc34)cc2C1=O`: the cytotoxicity call is “active”.

Regarding `Cc1noc(C)c1NC(=O)N(C)C[C@@H]1OCCCC[C@H](C)Oc2ccc(NS(=O)(=O)c3cccs3)cc2C(=O)N([C@@H](C)CO)C[C@H]1C`, the cytotoxicity call was “inactive”.

As for `CN(C)CCc1cc(Br)c(OCCCNC(=O)/C=C/c2cc(Br)c(OCCN3CCCC3)c(Br)c2)c(Br)c1`, the cytotoxicity call was “active”.

As for `O=C(O)c1cc(O)ccc1O` [listing 2 of 2 here], the cytotoxicity call was “inactive”.

`C[C@@H]1CCCCO[C@H](CN(C)Cc2ccc(Cl)c(Cl)c2)[C@H](C)CN([C@@H](C)CO)C(=O)c2cc(NC(=O)Nc3ccc(F)cc3)ccc2O1`: the cytotoxicity call is “inactive”.

For the compound `COCC#Cc1cnc2c(c1)C(=O)N([C@H](C)CO)C[C@H](C)[C@H](CN(C)C(=O)c1cnccn1)O2`, the cytotoxicity call was “active”.

With `C[C@@H]1CN([C@@H](C)CO)C(=O)c2cc(C#CCc3ccccc3)cnc2O[C@H]1CN(C)C(=O)C1CCOCC1`, the cytotoxicity call is “inactive”.

`Cc1ccc(S(=O)(=O)N[C@@H]2CC[C@@H](CC(=O)NCc3ccc(Cl)c(Cl)c3)O[C@@H]2CO)cc1`: the cytotoxicity call is “inactive”.

With `COC1=C(OC)C(=O)C(CCCCCCCCCC[P+](c2ccccc2)(c2ccccc2)c2ccccc2)=C(C)C1=O`, the cytotoxicity call was “active”.

As to `CC1CCC2(OC1)OC1CC3C4CCC5CC(O)CCC5(C)C4CC(=O)C3(C)C1C2C` (stereo not given), the cytotoxicity call is “inactive”.

On to `CC(C)NC(=O)Nc1cccc2c1O[C@H](CN(C)S(=O)(=O)c1ccc(Cl)cc1)[C@@H](C)CN([C@@H](C)CO)C2=O`, for which the cytotoxicity call was “inactive”.

For the compound `O=C(O)/C=C\C(=O)NCc1ccccc1`, the cytotoxicity call was “inactive”.

On to `COc1ccc([C@@H]([C@H](Cc2ccccc2)OC(C)=O)N2C[C@@H](OC(C)=O)[C@@H]3[C@H]([C@@H]2Cc2ccccc2)N(C)O[C@H]3c2ccccc2)cc1`, for which the cytotoxicity call was “inactive”.

For `O=c1c(-c2ccc(O)cc2)coc2cc(O[C@@H]3O[C@H](CO)[C@@H](O)[C@H](O)[C@H]3O)ccc12`, the cytotoxicity call is “inactive”.

For the compound `C[C@H]1CN([C@@H](C)CO)S(=O)(=O)c2ccc(C#CC3CC3)cc2O[C@@H]1CN(C)Cc1ccccc1F`, the cytotoxicity call was “inactive”.

For the compound `CC(C)(C)c1csc(-c2ccc(-c3cccs3)s2)n1`, the cytotoxicity call is “inactive”.

Turning to `C[C@@H]1CN([C@@H](C)CO)C(=O)Cc2cc(NC(=O)C3CCCCC3)ccc2O[C@@H]1CN(C)Cc1ccc(-c2ccccc2)cc1`, the cytotoxicity call was “active”.

As to `CNC1C(OC2C(OC3C(O)C(O)C(NC(=N)N)C(O)C3NC(=N)N)OC(C)C2(O)C=O)OC(CO)C(O)C1O.O=S(=O)(O)O` (stereo not given) [STREPTOMYCIN SULFATE [5mM; 10% aq DMSO + 5mM ethanolamine] ], the cytotoxicity call was “inactive”.

`C[C@@H]1CCCCO[C@H](CN(C)CC2CCCCC2)[C@@H](C)CN([C@H](C)CO)C(=O)c2cc(NC(=O)Nc3ccccc3)ccc2O1`: the cytotoxicity call was “inactive”.

For `C=CCOC(=O)[C@H]1[C@@H]2C(=O)O[C@@H](c3ccccc3)[C@@H](c3ccccc3)N2[C@@H](c2ccc(OCCOC(=O)[C@@H]3C[C@@H]4C(=O)NCC(=O)N4[C@@H]3c3cccc(OCCO)c3)cc2)[C@]12C(=O)Nc1ccc(I)cc12`, the cytotoxicity call is “inactive”.

In the case of `COc1ccc(NC(=O)Nc2ccc3c(c2)C(=O)N([C@H](C)CO)C[C@@H](C)[C@H](CN(C)Cc2ccc(Oc4ccccc4)cc2)O3)cc1`, the cytotoxicity call is “inactive”.

`O=C(O)c1cc(O)ccc1O` [listing 1 of 2 here]: the cytotoxicity call was “inactive”.

In the case of `COc1ccc(S(=O)(=O)Nc2ccc3c(c2)C(=O)N([C@H](C)CO)C[C@@H](C)[C@@H](CN(C)Cc2ccc(C(F)(F)F)cc2)OCCCC[C@@H](C)O3)cc1`, the cytotoxicity call is “active”.

`C[C@@H](CO)N1CC[C@H](CN(C)Cc2ccc(Oc3ccccc3)cc2)Oc2c(NC(=O)c3ccncc3)cccc2C1=O`: the cytotoxicity call is “inactive”.

As for `Cc1ccc2nc(-c3ccncc3)cc(-c3ccccc3)c2c1`, the cytotoxicity call was “inactive”.

`C[C@H]1CCCCO[C@H](CN(C)C(=O)Nc2cccc3ccccc23)[C@@H](C)CN([C@@H](C)CO)C(=O)c2cc(NC(=O)NC3CCCCC3)ccc2O1`: the cytotoxicity call is “inactive”.

On to `C[C@@H]1CN([C@H](C)CO)C(=O)c2cccc(NC(=O)Nc3cccc4ccccc34)c2O[C@H]1CN(C)C(=O)Nc1ccc(F)cc1`, for which the cytotoxicity call was “inactive”.

`O=C1N[C@H]2[C@@H]1[C@@H]1C=C[C@H]2C1`: the cytotoxicity call was “inactive”.

Regarding `C[C@H](CO)N1C[C@H](C)[C@H](CN(C)S(=O)(=O)c2ccc(F)cc2)Oc2c(NC(=O)c3cnccn3)cccc2C1=O`, the cytotoxicity call is “inactive”.

With `COCC(=O)N1CC(=O)N2[C@H](CO)[C@@H](c3ccc(C#Cc4cccnc4)cc3)[C@H]2C1`, the cytotoxicity call was “inactive”.

Consider `Cc1ccc(S(=O)(=O)N(C)C[C@@H]2Oc3ccc(NC(=O)Cn4cnnn4)cc3C(=O)N([C@H](C)CO)C[C@@H]2C)cc1`, for which the cytotoxicity call was “inactive”.

Regarding `N[C@H]1CCCC[C@@H]1N1C(=O)CSC1=O`, the cytotoxicity call is “inactive”.

For `Cc1ccc(S(=O)(=O)N(C)C[C@@H]2Oc3ccc(NC(=O)CCCN(C)C)cc3C(=O)N([C@@H](C)CO)C[C@H]2C)cc1`, the cytotoxicity call was “inactive”.

Consider `C[C@H]1CN([C@@H](C)CO)C(=O)c2cc(NC(=O)Nc3ccc(F)cc3)ccc2O[C@H]1CN(C)C(=O)Nc1cccc2ccccc12`, for which the cytotoxicity call was “inactive”.

For `COc1ccc([Si](C)(C)[C@H]2[C@H](CC(=O)N(CCO)Cc3ccccc3)O[C@@]3(C(=O)N(Cc4ccc(N5CCC5=O)cc4)c4ccccc43)[C@@H]2C)cc1`, the cytotoxicity call was “inactive”.

Turning to `Cc1noc(C)c1NC(=O)Nc1ccc2c(c1)C(=O)N([C@@H](C)CO)C[C@@H](C)[C@@H](CN(C)S(C)(=O)=O)O2`, the cytotoxicity call is “inactive”.

Take `Cc1ccc(S(=O)(=O)N(C)C[C@@H]2Oc3c(NS(C)(=O)=O)cccc3C(=O)N([C@@H](C)CO)C[C@H]2C)cc1`: the cytotoxicity call is “inactive”.

As to `C[C@H](CO)N1C[C@H](C)[C@@H](CN(C)S(C)(=O)=O)Oc2ccc(NC(=O)NC3CCCCC3)cc2C1=O`, the cytotoxicity call was “inactive”.

Take `C[C@@H]1CN([C@@H](C)CO)C(=O)c2cc(NC(=O)C3CCCCC3)ccc2O[C@@H](C)CCCCO[C@H]1CN(C)Cc1ccc(Cl)c(Cl)c1`: the cytotoxicity call is “active”.

Regarding `Cc1noc(C)c1NC(=O)Nc1ccc2c(c1)C(=O)N([C@H](C)CO)C[C@H](C)[C@@H](CN(C)CC1CCCCC1)OCCCC[C@H](C)O2`, the cytotoxicity call was “inactive”.

For the compound `CC(C)NC(=O)Nc1ccc2c(c1)CC(=O)N([C@H](C)CO)C[C@@H](C)[C@@H](CN(C)Cc1ccc(-c3ccccc3)cc1)O2`, the cytotoxicity call is “active”.

Consider `C[C@H]1Cc2cc(S(=O)(=O)N(C)CC(=O)N3CCOCC3)ccc2N1C(=O)C1CC1`, for which the cytotoxicity call is “inactive”.

Take `C[C@H](CO)N1C[C@H](C)[C@@H](CN(C)CC2CCCCC2)OCCCC[C@H](C)Oc2ccc(NC(=O)Nc3ccccc3)cc2C1=O`: the cytotoxicity call is “inactive”.

Consider `C[C@@H]1CN([C@@H](C)CO)C(=O)CCCn2nncc2CO[C@H]1CN(C)C(=O)Nc1ccc(N2CCN(C)CC2)cc1`, for which the cytotoxicity call is “inactive”.

As for `CCC(C)C1NC(=O)C(CCNCS(=O)(=O)[O-])NC(=O)C(NC(=O)C(CCNCS(=O)(=O)[O-])NC(=O)C(NC(=O)C(CCNCS(=O)(=O)[O-])NC(=O)CCCCC(C)C)C(C)O)CCNC(=O)C(C(C)O)NC(=O)C(CCNCS(=O)(=O)[O-])NC(=O)C(CCNCS(=O)(=O)[O-])NC(=O)C(C(C)CC)NC1=O.[Na+].[Na+].[Na+].[Na+].[Na+]` (stereo not given), the cytotoxicity call is “active”.
